Compounds with a hit are over-represented: about 3.9% of the library has one in this group of screens.
BoNT-A LC inh2 – inhibitors of Botulinum neurotoxin A light chain protease | inhibition, % at 10 µM | multiplex microsphere protease substrate cleavage, flow cytometry | actives 0.17% (n = 360,000)
CCHFV vOTU inh – blocks the CCHF virus ovarian tumor domain protease; CCHFV vOTU protease, Pep-AMC fluorescence; inhibition, % at 11.5 µM; actives 0.55% (n = 370,000); in the data active = inhibition above about 30%
Autofluor counter – counter-screen for toxin protease inhibitors: compound fluorescence; fluorescence intensity (concentration not given with the values); compound autofluorescence counterscreen, microsphere flow cytometry; stronger effect = higher value; actives 3.1% (n = 360,000); in the data active = fluorescence intensity above about 16000; inconclusive = no clear call, values can overlap the other calls
Anthrax LF inh2 – blocks Bacillus anthracis lethal factor protease; P15917; multiplex microsphere protease cleavage assay, LF; inhibition, % at 10 µM; actives 0.12% (n = 360,000); AID 588501
Target sequence (P15917 whole entry, looked up): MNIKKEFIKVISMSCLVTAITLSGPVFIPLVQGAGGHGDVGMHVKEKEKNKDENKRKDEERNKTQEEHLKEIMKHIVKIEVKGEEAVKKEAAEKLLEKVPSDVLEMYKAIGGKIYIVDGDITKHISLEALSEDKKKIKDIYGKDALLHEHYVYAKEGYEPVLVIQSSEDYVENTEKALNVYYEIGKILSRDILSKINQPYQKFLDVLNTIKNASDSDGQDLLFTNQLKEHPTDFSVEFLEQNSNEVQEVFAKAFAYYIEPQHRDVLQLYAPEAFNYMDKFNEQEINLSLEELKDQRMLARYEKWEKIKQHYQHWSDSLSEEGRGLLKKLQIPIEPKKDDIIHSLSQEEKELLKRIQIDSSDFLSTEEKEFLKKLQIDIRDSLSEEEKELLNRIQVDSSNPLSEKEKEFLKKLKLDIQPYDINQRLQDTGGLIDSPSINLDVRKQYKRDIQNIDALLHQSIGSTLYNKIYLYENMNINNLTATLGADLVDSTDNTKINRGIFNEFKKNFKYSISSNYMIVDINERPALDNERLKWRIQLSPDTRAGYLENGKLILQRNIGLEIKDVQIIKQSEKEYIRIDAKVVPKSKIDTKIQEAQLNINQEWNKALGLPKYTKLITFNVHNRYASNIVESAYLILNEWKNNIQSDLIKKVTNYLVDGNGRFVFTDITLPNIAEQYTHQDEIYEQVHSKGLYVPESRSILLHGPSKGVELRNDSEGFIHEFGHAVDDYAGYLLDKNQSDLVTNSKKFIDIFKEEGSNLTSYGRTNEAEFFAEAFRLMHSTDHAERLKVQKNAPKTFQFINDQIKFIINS
SARS 3CLpro inh – SARS-CoV 3CLpro protease inhibition; recombinant SARS-CoV 3CLpro, quenched FRET peptide cleavage; inhibition, % at 6 µM; actives 0.14% (n = 290,000); P0C6X7; in the data active = inhibition above about 12%
BoNT F protease – blocks Botulinum neurotoxin F light chain protease. Multiplex microsphere protease cleavage assay, flow cytometry. inhibition, % at 10 µM. actives 0.22% (n = 360,000). AID 588497; in the data active = inhibition above about 35%, passing the limit was not always enough; inconclusive = no clear call, values can overlap the other calls
Hits are given with their value; – = inactive; ? = inconclusive; · = no result shown. Cut-off read from the data, not from the text of the source, unless noted: active = inhibition above about 30%; inconclusive = no clear call, values can overlap the other calls; inactive = below that.

SMILES	BoNT-A LC inh2	CCHFV vOTU inh	Autofluor counter	Anthrax LF inh2	SARS 3CLpro inh	BoNT F protease
Cc1occc1C(=O)N1CCC2(CC1)OCCO2	?	–	23817	–	–	–
CC1CCCC(C)N1CCNC(=O)Nc1ccc(Cl)cc1 (stereo not given)	–	–	22625	–	–	–
Cn1nnc(-c2ccc(OCc3ccccc3F)cc2)n1	–	–	23800	–	–	–
Cc1ccc(C(c2sc3nc(C)nn3c2O)N2CC(C)OC(C)C2)cc1 (stereo not given)	–	–	–	–	–	–
CCn1cc(C(C)NC(=O)COc2ccc(Cl)cc2C)c(C)n1 (stereo not given)	–	–	23870	–	–	–
O=C(CN1C(=O)CSc2ccccc21)Nc1ccccc1C(=O)N1CCOCC1	–	–	22009	–	–	–
COc1ccc(Cl)cc1NC(=S)NCc1ccco1	–	–	23985	–	–	–
N#CCCn1cc(C(=O)Nc2ccc(C(=O)O)cc2)c(-c2cccc(Br)c2)n1	–	–	–	–	–	?
CN(C)c1nc2ccc(OCCN3CCCCC3)cc2s1	–	–	23663	–	–	–
O=c1c2ccccc2on1-c1ccccc1	–	–	–	–	·	–
Cc1onc(-c2ccccc2)c1C(=O)N1CCN(C/C=C/c2ccccc2)CC1	–	–	–	–	–	–
O=C(NCCC1=CCCCC1)c1cc(COc2c(F)cccc2F)on1	–	–	–	–	–	–
CCOc1cc(C(=O)OCC(=O)c2c(C)[nH]c3ccccc23)ccc1OCC(=O)N1CCOCC1	?	–	21648	–	–	–
COc1ccc(CN(Cc2ccccn2)C(=O)CN2C(=O)C(C)Oc3ccccc32)cc1 (stereo not given)	–	–	22997	–	–	–
CCOC(=O)Cn1c(=NC(=O)c2cc(-c3cccs3)nc3ccccc23)sc2cc(S(N)(=O)=O)ccc21	–	–	–	–	–	–
CC(C)OC(=O)CSc1nnc(-c2ccccn2)n1C	–	–	17273	–	–	–
Cc1ccc(OCC(=O)N2CCN(C3=NS(=O)(=O)c4ccccc43)CC2)cc1	–	–	20779	–	–	–
O=C(NCc1cccnc1)C(C(=O)c1ccc(F)cc1)n1ccccc1=O (stereo not given)	?	–	22039	–	–	–
Cc1cc(C)cc(NC(=O)N2CCC(c3nc4ccc(Cl)cc4[nH]3)CC2)c1	·	–	·	·	·	·
CN(c1ccc([N+](=O)[O-])cc1C(=O)Nc1ccccc1)C1CCCCC1	–	·	21198	–	–	–
COc1ccc(CCC[C@@H](CCC(=O)N(c2ccccc2)c2ccccc2)CCc2ccccc2)cc1	·	–	·	·	·	·
COc1ccc(OCCCC(=O)Nc2cc(Cl)ccc2-n2cncn2)cc1	–	–	17700	–	·	–
CC(C)C(NC(=O)c1ccccc1F)C(=O)NCc1ccc(S(=O)(=O)N2CCOCC2)cc1 (stereo not given)	–	–	–	–	·	–
COc1cc2nc(CC(C)C)n(NC(=O)c3ccccc3)c(=O)c2cc1OC	?	–	22766	–	–	–
CC1CCC/C(=C\Nc2ccc3c(c2)OCO3)C1=O (stereo not given)	–	–	22454	–	–	–
SMILES	BoNT-A LC inh2	CCHFV vOTU inh	Autofluor counter	Anthrax LF inh2	SARS 3CLpro inh	BoNT F protease
CC(Oc1ccccc1F)C(=O)/C=C/N(C)C (stereo not given)	–	·	–	–	–	–
COc1ccc(C)cc1S(=O)(=O)NNc1nc(C)cc(C)n1	–	–	–	–	·	–
Cn1cccc1C(=O)OCC(=O)c1c[nH]c2ccccc12	–	–	–	–	·	–
Cc1cc(N2C(=O)C3C4c5ccccc5C(c5ccccc54)C3C2=O)no1 (stereo not given)	–	–	21886	–	–	–
O=C(c1ccccc1)N1CCCC(C(=O)N2CCc3ccccc3C2)C1 (stereo not given)	–	–	–	–	–	–
CCCC#Cc1cnc2c(c1)C(=O)N([C@H](C)CO)C[C@H](C)[C@@H](CN(C)C(=O)CCN1CCCCC1)O2	–	–	–	–	·	–
CC(=O)Nc1ccc(Oc2cc(NC(C)=O)cc([N+](=O)[O-])c2)cc1	–	–	–	–	–	–
O=C(c1ccccc1)c1ccc2nc(-c3ccco3)c(-c3ccco3)nc2c1	42.5	–	–	–	–	–
O=C(NNS(=O)(=O)c1ccc(Br)cc1)c1ccncc1	–	–	20766	–	–	–
COc1ccc(CCNC(=O)CCC(=O)Nc2ccc3nc(N4CCN(C)CC4)cc(C)c3c2)cc1OC	–	–	–	–	–	–
CC1(C(=O)NC2CCCCCCC2)CC1(Cl)Cl (stereo not given)	–	–	17224	–	–	–
O=[N+]([O-])c1ccc(Cl)c(/C=N/N2CCN(Cc3ccccc3Cl)CC2)c1	–	–	–	–	–	–
CCOC(=O)CN(C(=O)Cn1nnc(-c2ccc(C)cc2)n1)C(CC)C(=O)NC1CCCC1 (stereo not given)	–	–	22718	–	–	–
Cc1cc2nc(-c3cccc(Cl)c3)c(Cc3ccccc3)n2c(C)c1Br	–	·	–	–	·	–
Cc1ccc(O)c(C(=O)c2cnc3c(c2)CN(C)C(=O)N3)c1	–	–	21945	–	–	–
Cc1cc(N2CCN(C(c3ccccc3)c3ccccc3)CC2)n2ncnc2n1	–	–	–	–	–	–
CC(=O)c1cc(-c2cccc(CO)c2)c(=O)n2c1CCC2	·	–	·	·	·	·
CCc1ccc(C2C3=C(CC(C)(C)CC3=O)Nc3c2c(=O)[nH]c2nc(C)nn32)cc1 (stereo not given)	?	–	21959	–	–	–
COc1cccc(C(=O)N(Cc2cc3cc(C)ccc3[nH]c2=O)CC2CCCO2)c1 (stereo not given)	?	–	?	–	–	?
O=c1[nH]c(-c2ccccc2)c(-c2ccccc2)nc1[N+](=O)[O-]	–	–	–	–	–	–
O=[N+]([O-])c1cccc(-c2nnnn2-c2cccc(F)c2)c1	–	–	–	–	·	–
COC(=O)[C@]12C[C@H](CC(=O)N3CCSCC3)C(=O)N(CCC3=CCCCC3)C1=C[C@H](COCc1ccccc1)O[C@@H]2C	·	–	·	·	·	·
Cc1cccc(-c2cccc3c4c([nH]c23)[C@@H]2C[C@H](N(C)C(=O)OCc3ccccc3)[C@H]([C@H](C)O)CN2CC4)c1	·	–	·	·	·	·
COc1ccc(S(=O)(=O)N(C)C[C@H]2Oc3c(NC(=O)Cc4ccccc4)cccc3C(=O)N([C@H](C)CO)C[C@@H]2C)cc1	–	–	–	–	·	–
O=C(C[n+]1cc(Br)cc2ccccc21)c1ccccc1	100.3	–	–	46.4	–	–
CC(=O)Nc1ccc(NC(=O)CNC(=O)c2cccc(C)c2)cc1	–	–	–	–	–	–
COc1ccc(C)cc1NC(=O)CSc1nnc(-c2ccco2)n1Cc1ccco1	–	–	17132	–	–	–
Cc1cccc(NC(=O)/C=C/c2cccs2)n1	–	–	21452	–	–	–

Assay outcomes as filed in PubChem BioAssay.
